The source of these data is PubChem BioAssay (NCATS).

Molecules are shown by their SMILES. Inconclusive results are not listed. Active and inactive are the calls of the source. The call rests on the fitted dose curve; in most records, active means well fitted inhibition curve with a large enough effect; inconclusive means small, poorly fitted or top-dose-only effect; inactive means flat fitted curve, though single readings scatter.

This experiment addresses Aldehyde dehydrogenase, mitochondrial (Homo sapiens) (UniProt P05091). Kind of experiment: qHTS for Inhibitors of the Aldehyde Dehydrogenase Family (ALDH2) Primary screen (AID 2061308).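 Further: plate controls were vehicle for no effect and reference inhibitor for full effect; nearly all actives have a fitted effect of over 55% in size.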 As to conditions: ALDH2 enzyme inhibition qHTS, 1536-well; series mostly up to 56 µM; activity change, negative = inhibition: at the top concentration.
With `C=C1C[C@@]23CC[C@@H]4[C@](C)(C(=O)O)CCC[C@@]4(C)C2=CC[C@H]1C3`, the “activity change, negative = inhibition” value is 0.597% (inactive).

Consider `C=CC(C)(O)C(O)CC1C(C)(O)C(O)C(O)C2C(C)(C)CCCC21C` (centres undefined), for which the “activity change, negative = inhibition” value is 0.478% (inactive).

Regarding `Cc1ccc(Sc2cncc3sc(C(N)=O)cc23)cc1`, the “activity change, negative = inhibition” value is 3.54% (inactive).

For `COc1cc2c(cc1O)CC(O)(CO)C(CO)C2c1ccc(OC2OC(CO)C(O)C(O)C2O)c(OC)c1` (centres undefined), the “activity change, negative = inhibition” value was -4.95% [at 28 µM] (inactive).

For the compound `C[C@@H]1O[C@@H](OC(=O)Cc2ccccc2)[C@H](O)[C@H](O)[C@H]1O`, the “activity change, negative = inhibition” value was -9.91% (inactive).

Take `CC1CCC2C(C)(C)C(O)CCC2(C)C12Cc1c(O)cc3c(c1O2)CN=C3N` (centres undefined): the “activity change, negative = inhibition” value is -0.735% (inactive).

As for `CS/C=C/C(=O)O[C@@H]1CCC2=CC(=O)C(=C(C)C)C[C@]2(C)[C@H]1C`, the “activity change, negative = inhibition” value is -22.5% (inactive).

For `C/C(=C\CCC(C)CCO)C(=O)O[C@@H]1[C@@H](O)[C@H](OC2OC=C(C(=O)O)C3CCC(C)(O)C23)O[C@H](CO)[C@H]1O` (some centres undefined), the “activity change, negative = inhibition” value is -3.09% [at 28 µM] (inactive).

Take `CCC[C@@H]1O[C@@H]2C[C@H]3[C@@H]4CCC5=CC(=O)C=C[C@]5(C)[C@H]4[C@@H](O)C[C@]3(C)[C@]2(C(=O)CO)O1`: the “activity change, negative = inhibition” value is 2.93% (inactive).

With `C/C=C(\C)C(=O)OC1C(C)C2(O)C3C=C(C)C(=O)C3CC(CO)=CC2C2C(C)(C)C12OC(C)=O` (centres undefined), the “activity change, negative = inhibition” value is -23% [at 28 µM] (inactive).

Take `CC(=O)O[C@@H]1[C@H](O)[C@@H](O[C@@H]2O[C@@H](C)[C@H](O[C@@H]3OC[C@@H](O)[C@H](O[C@@H]4OC[C@@H](O)[C@H](O)[C@H]4O)[C@H]3O)[C@@H](O[C@@H]3O[C@H](CO)[C@@H](O)[C@H](O)[C@H]3O)[C@H]2O)[C@H](OC(=O)[C@]23CCC(C)(C)C[C@H]2C2=CCC4[C@@]5(C)CC[C@H](O[C@@H]6O[C@H](C(=O)O)[C@@H](O)[C@H](O[C@@H]7OC[C@@H](O)[C@H](O)[C@H]7O)[C@H]6O[C@@H]6O[C@H](CO)[C@H](O)[C@H](O)[C@H]6O)[C@@](C)(C=O)C5CC[C@@]4(C)[C@]2(C)CC3)O[C@@H]1C` (some centres undefined): the activity change, negative = inhibition is 5.14% [at 11.2 µM] (inactive).

As to `C=C1C(=O)O[C@@H]2C[C@@H](C)[C@]34C[C@]5(C(=O)O[C@H]6CC(C)=C([C@H](C)CCCO)[C@H](OC(=O)C(C)CC)[C@H]65)[C@@H](C(C)=C3C[C@@H]12)[C@H]4OC(C)=O` (some centres undefined), the “activity change, negative = inhibition” value is -1.86% [at 16.9 µM] (inactive).

Consider `C[C@@H]1CC[C@]2(C)C3(C)CC[C@@]2(OC3=O)[C@@]12C[C@H](c1ccoc1)OC2=O`, for which the “activity change, negative = inhibition” value was 2.08% (inactive).

On to `COC1OC(OC)C(O)(CCC2(C)C(C)CCC3(C)C2CC(O)C(O)C32CO2)C1O` (centres undefined), for which the “activity change, negative = inhibition” value is 15.5% [at 28 µM] (inactive).

Regarding `CC1(C(=O)O)CCCC2(C)C3CC4C5CC3(CCC12)CC45C` (centres undefined), the “activity change, negative = inhibition” value is -7.14% (inactive).

With `C[C@@H]1O[C@@H](O[C@H]2[C@@H]3C=CO[C@@H](O[C@@H]4O[C@H](CO)[C@@H](O)[C@H](O)[C@H]4O)[C@@H]3[C@@]3(CO)O[C@@H]23)[C@H](OC(=O)/C=C/c2ccccc2)[C@H](O)[C@H]1O`, the “activity change, negative = inhibition” value is -2.16% [at 16.9 µM] (inactive).

In the case of `CC(=O)OC1CC(C)C2(CCC3(CC(=O)OC3O)O2)C2(C)CCCC(C)(C)C12` (centres undefined), the “activity change, negative = inhibition” value is 0.786% [at 28 µM] (inactive).

With `COC(=O)c1cc(CN2CCN(C(=N)N)CC2)cc(C(=O)N2CCN(C(=O)c3ccc(C(=N)N)cc3)CC2)c1`, the “activity change, negative = inhibition” value was -6.82% (inactive).

As for `COc1cc(C#N)ccc1S(=O)(=O)Nc1ccc2c(c1)cc(C)c(=O)n2C`, the “activity change, negative = inhibition” value was -12.9% (inactive).

For the compound `CCC(CC)n1ccc2c(C(=O)NCc3c(C)cc(C)[nH]c3=O)cc(C#N)cc21`, the “activity change, negative = inhibition” value was 1.77% (inactive).

With `CC(=O)OCC1=C[C@H](O)[C@@H]2C(C(=O)O)=CO[C@@H](O[C@@H]3O[C@H](CO)[C@@H](O)[C@H](O)[C@H]3O)[C@H]12`, the “activity change, negative = inhibition” value was 3.37% [at 28 µM] (inactive).

For the compound `C[C@@H]1O[C@@H](O[C@@H]2[C@@H](O)[C@H](O[C@H]3[C@H](O[C@H]4CC[C@@]5(C)C(CC[C@]6(C)C5CC=C5[C@@H]7CC(C)(C)CC[C@]7(C(=O)O[C@@H]7O[C@H](CO)[C@@H](O)[C@H](O)[C@H]7O)CC[C@]56C)C4(C)C)O[C@H](C(=O)O)[C@@H](O)[C@@H]3O)OC[C@H]2O)[C@H](O)[C@H](O)[C@H]1O` (some centres undefined), the “activity change, negative = inhibition” value is 8.04% [at 16.9 µM] (inactive).

Consider `C=CC1(C)CC(O)C2(CCC3C(C)(C(=O)O)CCCC3(C)C2=O)C1` (centres undefined), for which the “activity change, negative = inhibition” value was 2.67% (inactive).

With `CC1=C(CC/C(C)=C/C(=O)O)[C@@]2(C)CCCC(C)(C)C2CC1=O` (some centres undefined), the “activity change, negative = inhibition” value is -1.29% (inactive).

As for `Cc1nc(Nc2n[nH]c3c2CN(C(=O)NC(CN(C)C)c2ccccc2)C3(C)C)c2sccc2n1` (centres undefined), the “activity change, negative = inhibition” value is 17.7% (inactive).

In the case of `C[C@@H]1CCC2C(C)(C)[C@H](O)CC[C@]2(C)[C@@]12Cc1c(O)cc3c(c1O2)CNC3=O` (some centres undefined), the “activity change, negative = inhibition” value was 8.83% (inactive).

On to `CC1(C)CC2C(C1)C1(C)CCC13OC3(CO)C2O` (centres undefined), for which the “activity change, negative = inhibition” value is 16.4% (inactive).

In the case of `COc1cc2c(cc1OC)N1C(=O)C[C@@]34C=CC[N@+]5([O-])CC[C@H]2[C@H](CC3)[C@@]145`, the “activity change, negative = inhibition” value was 2.3% (inactive).

Regarding `C[C@@H]1O[C@@H](O[C@H]2[C@H](O[C@H]3[C@H](O[C@H]4CC[C@@]5(C)C(CC[C@]6(C)C5CC=C5[C@@H]7CC(C)(C)C[C@@H](O)[C@]7(C)CC[C@]56C)[C@@]4(C)CO)O[C@H](C(=O)O)[C@@H](O)[C@@H]3O)O[C@H](CO)[C@H](O)[C@@H]2O)[C@H](O)[C@H](O)[C@H]1O` (some centres undefined), the “activity change, negative = inhibition” value was -5.06% [at 16.9 µM] (inactive).
